We go through five molecules from PubChem BioAssay.

Activity calls are given as the source filed them.

Assay [1] in a line: binders of probe aFSTL3 on microarray, primary screen, stem cell growth factor project, biochemical, small-molecule microarray, fluorescence 635/667 (AID 1064).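 Further: measures binding of the biotinylated anti-FSTL3 antibody to printed compounds.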 Particulars: higher = more signal.
A short description of assay [2]: binders from COS7 lysate, DM2A8 probe, primary screen, torsin A project, cell lysate, small-molecule microarray, fluorescence 635/667 (AID 1065). Particulars: higher = more signal, COS7 lysate expressing mutant human TOR1A.
Assay [3] can be described thus: binders of probe aFGF2 on microarray, primary screen, stem cell growth factor project, biochemical, small-molecule microarray, fluorescence 635/667 (AID 1067).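 Further: measures binding of biotinylated aFGF2 protein to printed compounds on slides; z-score merges feature fluorescence and signal-to-noise across triplicate slides.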 Particulars: higher = more signal.
Assay [4] in a line: binders of probe aFGF10 on microarray, primary screen, stem cell growth factor project, biochemical, small-molecule microarray, fluorescence 635/667 (AID 1071).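 Further: score merges 667 nm spot intensity and signal to noise from triplicate slides.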 Particulars: higher = more signal.
Assay [5] addresses Neurogenic locus notch homolog protein 2 (Homo sapiens) (UniProt Q04721). The assay is described as follows: Notch2 binders on small-molecule microarrays, primary screen, biochemical, small-molecule microarray, 635 nm fluorescence, stem cell growth factors (AID 1073). Particulars: Notch2 binding, higher = more signal.
The target of assay [6] is Pro-neuregulin-1, membrane-bound isoform (Homo sapiens) (UniProt Q02297). The assay is described as follows: NRG1 binders on small-molecule microarrays, primary screen, psychiatric disease protein project, biochemical, small-molecule microarray, fluorescence 635/667 (AID 1075).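 Further: score combines 667 nm spot fluorescence with signal to noise.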 Particulars: NRG1 binding, 635 nm fluorescence, higher = more signal.
Assay [7] deals with Neuregulin-1 EGF-like domain. The assay is described as follows: binders of neuregulin-1 EGF-like domain, primary screen, biochemical, small-molecule microarray, 635 nm fluorescence (AID 1081).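 Further: binding of the protein to compounds printed on small-molecule microarray slides.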 Particulars: small-molecule microarray binding, higher = more signal.
Assay [8] is described as follows: FRG1 promoter luciferase signal modulators, primary screen, FRG1 inhibition for FSHD, cell-based, C2C12 myotubes, firefly/Renilla luciferase, luminescence (AID 1084). Particulars: higher = more signal, called active from +8 up or from −8 down.
Assay [9] is described as follows: binders of probe aFST on microarray, primary screen, stem cell growth factor project, biochemical, small-molecule microarray, fluorescence 635/667 (AID 1086).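 Further: score merges 667 nm fluorescence with signal-to-noise of each printed compound spot.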 Particulars: higher = more signal.
The nature of assay [10]: binders of probe aHhip on microarray, primary screen, stem cell growth factor project, biochemical, small-molecule microarray, fluorescence 635/667 (AID 1087).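 Further: score merges spot fluorescence at 667nm with spot signal to noise ratio.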 Particulars: higher = more signal.
Assay [11] has as its system PRMT1 (protein arginine N-methyltransferase 1). Kind of assay: PRMT1 binders on small-molecule microarrays, primary screen, biochemical, small-molecule microarray, 635 nm fluorescence (AID 1088).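 Further: binding of Prmt1 protein to compounds spotted on small-molecule microarray slides.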 Particulars: small-molecule microarray binding, higher = more signal.
Assay [12] is described as follows: yeast growth modulation, basal conditions, primary screen, YJM789 clinical isolate, OD600, 24 h (AID 1089).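 Further: growth of clinical yeast isolate S. cerevisiae YJM 789 seeded 1000 cells per well; test concentration not given here.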 Particulars: S. cerevisiae YJM789 growth, higher = more signal, called active from +8 up or from −8 down.
Assay [13] in a line: fission yeast growth modulation, primary screen, strain 972, OD600, 24 h, no modulator (AID 1090).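 Further: basal condition with compound alone and no growth modifier present; test concentration not given here.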 Particulars: S. pombe 972 growth, higher = more signal, called active from +8 up or from −8 down.
Assay [14] can be described thus: S. cerevisiae growth modulation with rapamycin, primary screen, strain BY4716, OD600, 96 h (AID 1091). Further: test concentration not given here. Particulars: higher = more signal, called active from +8 up or from −8 down.
The target in assay [15] is Torsin-1A-interacting protein 2 (Homo sapiens) (UniProt Q8NFQ8). Kind of assay: LULL1 binders on small-molecule microarray, primary screen, cell lysate, human LULL1 lysate, 635/667 nm fluorescence (AID 1092).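 Further: probe is lysate of COS7 cells overexpressing human LULL1; score merges per-feature 667 nm fluorescence with signal-to-noise.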 Particulars: hLULL1 lysate binding, 635 nm fluorescence, higher = more signal.
Assay [16] is described as follows: E. coli growth modulation, two-sided OD650, primary screen, E. coli filamentation project, strain DRC41, 24 h (AID 1093).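 Further: MC1000 strain lacking acrAB efflux and sulA so SOS filamentation is blocked; test concentration not given here.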 Particulars: OD650, 24 h, higher = more signal, called active from +8 up or from −8 down.
A short description of assay [17]: small-molecule microarray binders of probe aLefty2, primary screen, biochemical, biotinylated probe, 635/667 nm fluorescence (AID 1094).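 Further: score merges spot fluorescence near 667 nm with spot signal-to-noise ratio.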 Particulars: higher = more signal.
The subject of assay [18] is Noggin (protein binding on small-molecule microarray). Kind of assay: Noggin binders on small-molecule microarray, primary screen, biochemical, 635/667 nm fluorescence (AID 1095).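 Further: score merges 667 nm feature fluorescence with signal to noise over triplicate slides.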 Particulars: 635 nm fluorescence, higher = more signal.
The target of assay [19] is Neurogenic locus notch homolog protein 3 (Homo sapiens) (UniProt Q9UM47). The assay is described as follows: NOTCH3 binders on small-molecule microarray, primary screen, biochemical, 635/667 nm fluorescence (AID 1096). Particulars: NOTCH3 binding, 635 nm fluorescence, higher = more signal.
Neurogenic locus notch homolog protein 3 (Homo sapiens), sequence (Q9UM47 whole entry, looked up): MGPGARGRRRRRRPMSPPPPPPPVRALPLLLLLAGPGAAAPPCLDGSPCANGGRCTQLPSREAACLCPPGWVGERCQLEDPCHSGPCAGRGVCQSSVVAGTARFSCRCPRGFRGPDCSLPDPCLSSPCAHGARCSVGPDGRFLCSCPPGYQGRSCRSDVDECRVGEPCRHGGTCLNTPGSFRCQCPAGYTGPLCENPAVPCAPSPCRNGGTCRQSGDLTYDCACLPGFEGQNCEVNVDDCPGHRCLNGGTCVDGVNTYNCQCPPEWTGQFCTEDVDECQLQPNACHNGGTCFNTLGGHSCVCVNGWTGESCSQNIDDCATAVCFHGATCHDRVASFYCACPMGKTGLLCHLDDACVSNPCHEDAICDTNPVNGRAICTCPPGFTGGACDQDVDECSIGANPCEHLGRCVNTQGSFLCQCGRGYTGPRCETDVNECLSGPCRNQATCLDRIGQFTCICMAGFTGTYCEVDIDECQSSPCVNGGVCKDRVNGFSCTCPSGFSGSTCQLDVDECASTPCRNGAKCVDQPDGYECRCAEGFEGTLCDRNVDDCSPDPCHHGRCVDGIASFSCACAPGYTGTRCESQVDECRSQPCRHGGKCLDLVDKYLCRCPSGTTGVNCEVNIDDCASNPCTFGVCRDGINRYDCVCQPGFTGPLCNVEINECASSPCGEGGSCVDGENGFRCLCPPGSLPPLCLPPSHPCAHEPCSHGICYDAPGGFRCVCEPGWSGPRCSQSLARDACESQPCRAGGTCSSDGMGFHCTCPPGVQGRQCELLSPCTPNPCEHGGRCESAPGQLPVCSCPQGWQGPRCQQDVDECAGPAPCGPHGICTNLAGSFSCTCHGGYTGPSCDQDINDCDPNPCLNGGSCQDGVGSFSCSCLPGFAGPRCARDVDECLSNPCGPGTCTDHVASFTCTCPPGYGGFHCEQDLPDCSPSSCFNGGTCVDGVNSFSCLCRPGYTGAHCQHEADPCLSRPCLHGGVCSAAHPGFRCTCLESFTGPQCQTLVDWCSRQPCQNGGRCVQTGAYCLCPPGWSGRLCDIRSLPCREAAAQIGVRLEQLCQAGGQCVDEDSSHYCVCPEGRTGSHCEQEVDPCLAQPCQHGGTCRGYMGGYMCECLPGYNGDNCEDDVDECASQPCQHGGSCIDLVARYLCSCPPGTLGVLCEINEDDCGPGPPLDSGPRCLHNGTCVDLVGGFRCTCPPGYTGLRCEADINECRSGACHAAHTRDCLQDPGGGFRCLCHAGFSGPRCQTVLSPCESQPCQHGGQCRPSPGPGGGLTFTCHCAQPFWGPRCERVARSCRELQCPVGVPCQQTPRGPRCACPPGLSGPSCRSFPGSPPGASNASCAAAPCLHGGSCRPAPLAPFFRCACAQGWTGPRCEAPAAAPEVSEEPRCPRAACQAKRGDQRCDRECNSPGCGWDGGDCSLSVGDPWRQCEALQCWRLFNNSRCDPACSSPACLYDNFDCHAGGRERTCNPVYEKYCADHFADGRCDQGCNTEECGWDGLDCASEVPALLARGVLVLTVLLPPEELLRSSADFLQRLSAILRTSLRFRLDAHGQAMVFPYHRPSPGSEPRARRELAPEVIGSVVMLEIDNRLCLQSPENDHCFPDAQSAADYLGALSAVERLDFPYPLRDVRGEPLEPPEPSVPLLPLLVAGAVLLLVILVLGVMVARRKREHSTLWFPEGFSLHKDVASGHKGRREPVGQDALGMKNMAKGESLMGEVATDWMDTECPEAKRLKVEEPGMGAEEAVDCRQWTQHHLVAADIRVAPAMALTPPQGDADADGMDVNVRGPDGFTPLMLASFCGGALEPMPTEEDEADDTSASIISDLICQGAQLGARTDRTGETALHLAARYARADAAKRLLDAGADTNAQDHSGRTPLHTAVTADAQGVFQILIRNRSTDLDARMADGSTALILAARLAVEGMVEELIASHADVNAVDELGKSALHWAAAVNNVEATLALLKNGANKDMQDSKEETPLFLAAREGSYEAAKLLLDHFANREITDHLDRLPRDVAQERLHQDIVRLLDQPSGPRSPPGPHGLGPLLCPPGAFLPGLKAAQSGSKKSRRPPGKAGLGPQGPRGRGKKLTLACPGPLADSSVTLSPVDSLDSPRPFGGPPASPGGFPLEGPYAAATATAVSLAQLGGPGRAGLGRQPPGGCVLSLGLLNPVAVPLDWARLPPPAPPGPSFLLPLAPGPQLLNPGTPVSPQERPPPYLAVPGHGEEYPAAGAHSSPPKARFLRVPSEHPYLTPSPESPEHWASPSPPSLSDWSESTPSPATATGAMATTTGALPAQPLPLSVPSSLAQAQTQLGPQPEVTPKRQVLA
Assay [20] in a line: small-molecule microarray binders of probe aEGFR, primary screen, biochemical, biotinylated probe, 635/667 nm fluorescence (AID 1097).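 Further: probe is a biotinylated anti-EGFR antibody binding compounds printed on slides; score combines fluorescence near 667 nm and signal to noise of each spot.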 Particulars: higher = more signal.

Neurogenic locus notch homolog protein 2 (Homo sapiens), sequence (Q04721 whole entry, looked up, canonical isoform): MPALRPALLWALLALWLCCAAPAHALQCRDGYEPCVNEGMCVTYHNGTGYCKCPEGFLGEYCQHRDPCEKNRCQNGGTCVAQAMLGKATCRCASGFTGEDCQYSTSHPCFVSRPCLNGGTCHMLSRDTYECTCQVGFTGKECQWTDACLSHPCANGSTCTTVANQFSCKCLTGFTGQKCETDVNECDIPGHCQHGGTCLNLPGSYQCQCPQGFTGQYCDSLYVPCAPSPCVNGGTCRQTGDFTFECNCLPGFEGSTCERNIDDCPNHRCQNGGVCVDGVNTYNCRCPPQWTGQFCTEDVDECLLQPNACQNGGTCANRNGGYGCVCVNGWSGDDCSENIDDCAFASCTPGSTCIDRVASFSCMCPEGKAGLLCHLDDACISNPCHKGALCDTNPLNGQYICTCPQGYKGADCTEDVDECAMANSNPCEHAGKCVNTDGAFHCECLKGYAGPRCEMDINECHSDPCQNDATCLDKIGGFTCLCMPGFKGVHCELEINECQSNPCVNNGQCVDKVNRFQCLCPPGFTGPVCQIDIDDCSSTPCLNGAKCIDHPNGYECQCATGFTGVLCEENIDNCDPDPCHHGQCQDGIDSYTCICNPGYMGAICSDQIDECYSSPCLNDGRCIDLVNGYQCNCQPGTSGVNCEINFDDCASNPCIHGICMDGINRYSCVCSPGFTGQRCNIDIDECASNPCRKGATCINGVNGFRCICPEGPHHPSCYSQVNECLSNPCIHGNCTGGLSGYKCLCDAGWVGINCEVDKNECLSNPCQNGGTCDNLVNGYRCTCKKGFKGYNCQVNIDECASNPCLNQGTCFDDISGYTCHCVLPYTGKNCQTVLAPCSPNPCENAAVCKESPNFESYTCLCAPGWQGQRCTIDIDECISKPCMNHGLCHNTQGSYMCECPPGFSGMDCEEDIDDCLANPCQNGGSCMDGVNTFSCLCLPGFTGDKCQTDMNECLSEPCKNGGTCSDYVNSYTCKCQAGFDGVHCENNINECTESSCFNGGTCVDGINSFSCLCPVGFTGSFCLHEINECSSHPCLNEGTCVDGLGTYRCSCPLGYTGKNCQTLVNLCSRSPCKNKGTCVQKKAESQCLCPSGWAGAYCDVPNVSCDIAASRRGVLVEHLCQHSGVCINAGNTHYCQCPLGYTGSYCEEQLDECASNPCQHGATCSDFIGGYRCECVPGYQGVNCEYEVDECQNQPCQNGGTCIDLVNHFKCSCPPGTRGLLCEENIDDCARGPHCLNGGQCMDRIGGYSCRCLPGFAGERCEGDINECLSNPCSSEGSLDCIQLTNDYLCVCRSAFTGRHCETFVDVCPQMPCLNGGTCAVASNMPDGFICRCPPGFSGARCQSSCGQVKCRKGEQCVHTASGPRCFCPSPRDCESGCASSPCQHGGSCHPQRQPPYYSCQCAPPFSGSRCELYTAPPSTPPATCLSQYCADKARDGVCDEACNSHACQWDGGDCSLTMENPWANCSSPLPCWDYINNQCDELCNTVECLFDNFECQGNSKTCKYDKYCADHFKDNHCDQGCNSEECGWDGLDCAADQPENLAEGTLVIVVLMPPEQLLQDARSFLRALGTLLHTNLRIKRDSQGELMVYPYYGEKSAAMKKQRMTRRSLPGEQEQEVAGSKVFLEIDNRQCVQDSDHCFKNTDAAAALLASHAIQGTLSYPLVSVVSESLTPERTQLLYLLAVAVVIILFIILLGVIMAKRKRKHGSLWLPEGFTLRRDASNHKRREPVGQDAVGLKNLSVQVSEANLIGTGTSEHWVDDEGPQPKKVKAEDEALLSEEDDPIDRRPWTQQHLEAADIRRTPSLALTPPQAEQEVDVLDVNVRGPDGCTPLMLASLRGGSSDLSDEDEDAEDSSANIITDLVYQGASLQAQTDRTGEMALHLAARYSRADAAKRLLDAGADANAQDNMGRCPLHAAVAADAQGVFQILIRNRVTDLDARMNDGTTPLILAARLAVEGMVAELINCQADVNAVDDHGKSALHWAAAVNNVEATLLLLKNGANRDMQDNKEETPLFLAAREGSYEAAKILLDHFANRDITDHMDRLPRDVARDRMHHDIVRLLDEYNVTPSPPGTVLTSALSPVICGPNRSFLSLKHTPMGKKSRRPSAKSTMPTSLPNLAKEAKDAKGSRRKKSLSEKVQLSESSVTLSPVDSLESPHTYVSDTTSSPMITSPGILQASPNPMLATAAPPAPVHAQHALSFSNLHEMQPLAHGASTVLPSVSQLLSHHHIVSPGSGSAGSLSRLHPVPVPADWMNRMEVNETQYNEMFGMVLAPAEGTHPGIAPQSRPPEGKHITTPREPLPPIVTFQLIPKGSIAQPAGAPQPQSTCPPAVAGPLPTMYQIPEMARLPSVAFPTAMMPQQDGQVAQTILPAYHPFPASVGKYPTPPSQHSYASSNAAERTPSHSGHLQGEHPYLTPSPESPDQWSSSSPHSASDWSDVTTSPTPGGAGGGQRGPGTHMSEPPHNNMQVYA

Turning to `COc1ccc(C#Cc2ccc3c(c2)[C@]2(C(=O)N3)[C@H](c3ccc(OCCO)cc3)N3[C@H](c4ccccc4)[C@H](c4ccccc4)OC(=O)[C@H]3[C@@H]2C(=O)N2CCN(c3ncccn3)CC2)cc1`, the composite z-score was -0.176 in assay [1]; 0.07 in assay [2]; -0.093 in assay [3]; 0.344 in [4]; 1.2 in [5]; -0.132 in assay [6]. For the same molecule, the composite z-score in [7] is 0.135; in [9], -0.0006; in assay [10], -0.318; in assay [11] it was 0.61; in assay [15], 1.51; in [17], -0.105. The composite z-score in [18] is 0.346; in assay [19], 0.824; in assay [20], -0.0928. Moreover, the z-score in [8] was 0.781 (inactive); in [12] it was 1.86 (inactive); in assay [13], 1.23 (inactive); in assay [14], 4.94 (inactive); in [16], 2.6 (inactive).

As for `CCCCC=C[C@@H](NC(=O)CCc1ccccc1)c1ccccc1`, the composite z-score in [1] stood at 0.0413; in assay [2], 1.04; in assay [3] it was 0.0601; in assay [4], 0.404; in assay [5], 1.11; in assay [6], 1.23. Besides, the composite z-score in assay [7] came out at 1.24; in assay [9] it was 0.843; in assay [10] it was 0.316; in [11], 0.887; in assay [15] it was 1.43; in assay [17] it was 0.138. The composite z-score is 0.0567 in assay [18], 1.12 in [19] and 0.0184 in assay [20]. Besides, the z-score in assay [8] was -1.42 (inactive); in [12], 0.174 (inactive); in [13] it was -1.52 (inactive); in assay [14], 2.19 (inactive); in assay [16], -1.52 (inactive).

For the molecule `C=CCN1C(=O)[C@@]2(O[C@@H](CCn3cc([C@H](O)c4ccccc4)nn3)[C@H]([Si](C)(C)c3ccc(OC)cc3)[C@H]2C)c2cc(NC(=O)c3ccc(OC)cc3)ccc21`, the composite z-score came to 0.027 in assay [1]; 0.321 in assay [2]; 0.0084 in assay [3]; 0.0737 in [4]; 0.147 in [5]; 0.56 in [6]. The composite z-score was 0.531 in assay [7]; 0.101 in assay [9]; 0.185 in assay [10]; 0.948 in [11]; 1.72 in assay [15]; -0.0615 in assay [17]. Moreover, the composite z-score was 0.551 in assay [18], 0.422 in assay [19] and -0.0564 in assay [20]. The z-score in assay [8] was -1.36 (inactive); in assay [12], 1.05 (inactive); in assay [13], 0.0445 (inactive); in assay [14], 0.7 (inactive); in assay [16], 0.859 (inactive).

With `[N-]=[N+]=NCc1ccccc1[C@H]1OC(c2ccc(OCCCO)cc2)=N[C@@]1(Cc1ccccc1N=[N+]=[N-])C(=O)NCCN1CCOCC1`, the composite z-score was determined as 0.0233 in assay [1]; 0.0401 in assay [2]; 0.14 in [3]; 0.981 in [4]; 1.61 in [5]; 1.49 in assay [6]. Moreover, the composite z-score in assay [7] came out at 1.1; in assay [9] it was 1.21; in [10], 0.113; in assay [11], 1.54; in [15] it was 3.43; in assay [17], 0.328. In addition, the composite z-score in [18] was 0.476; in [19], 1.02; in assay [20], -0.0205. The z-score is 0.342 (inactive) in assay [8]; 0.0051 (inactive) in [12]; -13.9 (active) in assay [13]; 0.355 (inactive) in [14]; 0.72 (inactive) in assay [16].

Consider `O=C1C[C@@](C(=O)NCc2ccccc2)(c2ccc([N+](=O)[O-])cc2)[C@@H](c2ccc(CO)cc2I)N1C1CCCCC1`, for which the composite z-score turned out to be 1.95 in assay [1]; 0.379 in assay [2]; 0.347 in assay [3]; 0.352 in [4]; 1.08 in [5]; 0.819 in [6]. Besides, the composite z-score stood at 1.29 in assay [7]; 1.3 in [9]; 0.368 in [10]; 1.55 in [11]; 2.38 in assay [15]; 0.569 in assay [17]. Besides, the composite z-score in [18] worked out at 0.924; in assay [19], 1.12; in assay [20], 0.695. For the same molecule, the z-score in assay [8] is -0.524 (inactive); in assay [12], 1.2 (inactive); in assay [13], 0.856 (inactive); in [14] it was 3.33 (inactive); in assay [16], 1.04 (inactive).
